The results in this text go back to PubChem BioAssay (NCI).

Molecules are shown by their SMILES. The panel holds about 83,000 compounds, 20% with a hit somewhere; the sample as a whole holds those more often.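 For each line, cells grew in 96-well plates with the test compound present at a single concentration for 48 hours.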 Calls of active or inactive are those of the source. How the source made its calls: active means growth percent below 10; inactive means the rest.

Assay in all cases: NCI-60 one-dose screen, 48 h (100 = growth as untreated, 0 = no growth, -100 = all killed)
One experiment relates to SN12C renal. To be noted: 10 µM.
For the next experiment, the system named is UO-31 renal. To be noted: 10 µM.
For another experiment, the system named is TK-10 renal. To be noted: 10 µM unless noted.
A further experiment has as its system ACHN renal. To be noted: 10 µM.
The subject of another experiment is CAKI-1 renal. The following applies: 10 µM.
A further experiment relates to MOLT-4 leukemia. The following applies: 10 µM.
A further experiment has as its system A498 renal. The following applies: 10 µM.
Another experiment deals with CCRF-CEM leukemia. The following applies: 10 µM.
The test system of the next experiment is EKVX NSCLC. The following applies: 10 µM.

Regarding `O=C(Cc1ccc(OCc2ccccc2)cc1)NCc1ccc2c(c1)OCO2`, the growth in the experiment on SN12C renal is 89.9% (inactive); in the experiment on UO-31 renal, 73.7% (inactive); in the experiment with TK-10 renal it was 77% (inactive); in the experiment with ACHN renal, 104% (inactive); with CAKI-1 renal, 32.5% (inactive); in the experiment with MOLT-4 leukemia it was 55.2% (inactive).

For the compound `CC(C(=O)O)(C1CCCCC1)C1(O)CCCCC1` (stereo unspecified), the growth is 100% (inactive) in the experiment with SN12C renal; 84.9% (inactive) with UO-31 renal; 91.1% (inactive) in the experiment with TK-10 renal; 107% (inactive) in the experiment on ACHN renal; 96.7% (inactive) with CAKI-1 renal; 94.3% (inactive) with MOLT-4 leukemia.

Consider `S=C1NCc2cncnc2N1`, for which the growth was 107% (inactive) in the experiment on SN12C renal; 88.8% (inactive) in the experiment with UO-31 renal; 97.8% (inactive) with TK-10 renal; 93% (inactive) in the experiment with ACHN renal; 85.5% (inactive) in the experiment with CAKI-1 renal; 104% (inactive) with A498 renal. Further, the growth with MOLT-4 leukemia is 95.6% (inactive).

Consider `CC1CCC2C(C)(C)C3CC12CC1OC13C` (stereo unspecified), for which the growth in the experiment with SN12C renal is 97.1% (inactive); with UO-31 renal it was 109% (inactive); in the experiment on TK-10 renal it was 104% (inactive); in the experiment with ACHN renal, 103% (inactive); in the experiment with CAKI-1 renal it was 98.5% (inactive); in the experiment on A498 renal, 94% (inactive). Also, the growth was 112% (inactive) in the experiment on CCRF-CEM leukemia and 110% (inactive) in the experiment with MOLT-4 leukemia.

On to `O=C(O)/C=C/C(=O)NCc1ccccc1`, for which the growth in the experiment on SN12C renal was 108% (inactive); with UO-31 renal it was 90.9% (inactive); with ACHN renal it was 97.9% (inactive); in the experiment with CAKI-1 renal, 102% (inactive); in the experiment on A498 renal, 109% (inactive); with MOLT-4 leukemia, 101% (inactive).

Take `CSC(=N\N=C\c1ccc(N(C)C)cc1)/N=C/N(C)C`: the growth was 108% (inactive) with SN12C renal; 101% (inactive) in the experiment with UO-31 renal; 131% (inactive) with TK-10 renal; 101% (inactive) with ACHN renal; 104% (inactive) in the experiment on CAKI-1 renal; 97% (inactive) in the experiment with A498 renal. Moreover, in the experiment with MOLT-4 leukemia, the growth is 101% (inactive).

Regarding `N#Cc1ccc(OC(=O)Nc2ccc(Cl)c(Cl)c2)cc1`, the growth in the experiment with SN12C renal was 79.5% (inactive); in the experiment with UO-31 renal, 60.6% (inactive); with TK-10 renal, 90.7% (inactive); with ACHN renal, 50.8% (inactive); in the experiment with CAKI-1 renal it was 35.8% (inactive); in the experiment on A498 renal, 106% (inactive). Also, the growth in the experiment with MOLT-4 leukemia is 79.9% (inactive).

Take `CCc1nn(Cc2ccccc2)c2nc(C)c(CCc3ccccc3)c(Cl)c12`: the growth is 84.3% (inactive) in the experiment with EKVX NSCLC; 86.1% (inactive) in the experiment with SN12C renal; 91.5% (inactive) in the experiment on TK-10 renal; 98.4% (inactive) in the experiment with ACHN renal; 67.8% (inactive) in the experiment with CAKI-1 renal; 99.1% (inactive) with A498 renal. For the same compound, the growth in the experiment on CCRF-CEM leukemia is 80.1% (inactive); with MOLT-4 leukemia, 96% (inactive).

Regarding `CCCCCC(C)(CC(=O)O)CC(=O)O`, the growth in the experiment with SN12C renal is 110% (inactive); in the experiment on UO-31 renal, 97.6% (inactive); in the experiment on TK-10 renal, 111% (inactive); with ACHN renal it was 103% (inactive); in the experiment on CAKI-1 renal, 116% (inactive); in the experiment on A498 renal it was 113% (inactive). The figures for the growth with CCRF-CEM leukemia and in the experiment on MOLT-4 leukemia were 107% (inactive) and 103% (inactive), respectively.

As to `O=C(CCl)N1CCN(C/C=C/c2ccccc2)CC1`, the growth in the experiment on SN12C renal is 64.6% (inactive); in the experiment with UO-31 renal, 93.1% (inactive); in the experiment with TK-10 renal, 85.6% (inactive); in the experiment with ACHN renal, 95.8% (inactive); in the experiment with CAKI-1 renal, 99.3% (inactive); in the experiment on A498 renal, 94% (inactive). In addition, the growth in the experiment on CCRF-CEM leukemia is 21.7% (inactive); in the experiment with MOLT-4 leukemia, 71.4% (inactive).

Consider `COc1ncnc2c1cnn2C`, for which the growth is 100% (inactive) in the experiment with EKVX NSCLC; 98.2% (inactive) in the experiment with SN12C renal; 108% (inactive) with TK-10 renal; 98.1% (inactive) with ACHN renal; 105% (inactive) in the experiment on CAKI-1 renal; 99.7% (inactive) in the experiment on A498 renal. Also, the growth in the experiment on CCRF-CEM leukemia is 97% (inactive); with MOLT-4 leukemia, 89.9% (inactive).

Turning to `CNC(=O)c1ccccc1CC1(O)c2ccccc2Oc2ccccc21`, the growth with SN12C renal is 80.9% (inactive); in the experiment on UO-31 renal it was 57.7% (inactive); with TK-10 renal it was 58.9% (inactive); with ACHN renal it was 54.4% (inactive); in the experiment with CAKI-1 renal, 44.8% (inactive); with A498 renal, 0.171% (active). Moreover, the growth was 56.4% (inactive) in the experiment on CCRF-CEM leukemia and 38.1% (inactive) in the experiment on MOLT-4 leukemia.

Regarding `COC(=O)CCCCC1=CCC2C(=O)C=C(O)C2C1` (stereo unspecified), the growth is 102% (inactive) in the experiment on SN12C renal; 89.9% (inactive) in the experiment with UO-31 renal; 96.4% (inactive) with TK-10 renal; 98.9% (inactive) in the experiment on ACHN renal; 82.7% (inactive) in the experiment with MOLT-4 leukemia.

For the compound `CC(=O)c1ccc2c(ccc3ccccc32)c1`, the growth with SN12C renal was 102% (inactive); with UO-31 renal it was 100% (inactive); with ACHN renal, 110% (inactive); with CAKI-1 renal, 107% (inactive); in the experiment with A498 renal, 92.8% (inactive); with CCRF-CEM leukemia, 86.2% (inactive). In addition, the growth in the experiment on MOLT-4 leukemia is 93% (inactive).

For `O=C(O)CCC(=O)OC(C1CO1)C(OC(=O)CCC(=O)O)C1CO1` (stereo unspecified), the growth with SN12C renal is 109% (inactive); in the experiment on UO-31 renal, 85.3% (inactive); in the experiment with TK-10 renal, 93.2% (inactive); with ACHN renal, 101% (inactive); in the experiment with CAKI-1 renal it was 106% (inactive); in the experiment with A498 renal it was 80.5% (inactive). The values for the growth in the experiment with CCRF-CEM leukemia and with MOLT-4 leukemia were 101% (inactive) and 99.8% (inactive), respectively.

On to `O=C(OCC(O)C1OC(c2ccccc2)OC(COC(=O)c2ccccc2)C1O)c1ccccc1` (stereo unspecified), for which the growth was 99.6% (inactive) in the experiment on SN12C renal; 93.2% (inactive) in the experiment with UO-31 renal; 99.6% (inactive) in the experiment on TK-10 renal; 106% (inactive) in the experiment on ACHN renal; 85.3% (inactive) in the experiment with CAKI-1 renal; 102% (inactive) with MOLT-4 leukemia.

`N#CC(=Nc1cccc(F)c1)C1=C(O)c2ccccc2C1=O`: the growth is 82.8% (inactive) with SN12C renal; 78.6% (inactive) in the experiment with UO-31 renal; 110% (inactive) in the experiment on TK-10 renal; 87.1% (inactive) with ACHN renal; 47% (inactive) with CAKI-1 renal; 79.4% (inactive) with A498 renal. Moreover, the growth with MOLT-4 leukemia was 96.5% (inactive).

Regarding `c1ccc(CN2COc3c(ccc4c3OCN(Cc3ccccc3)C4)C2)cc1`, the growth is 11.1% (inactive) in the experiment on SN12C renal; -17.5% (active) in the experiment with UO-31 renal; 30.5% (inactive) with TK-10 renal; 12.3% (inactive) in the experiment with ACHN renal; 7.65% (active) in the experiment with CAKI-1 renal; 51.6% (inactive) with A498 renal. For the same compound, the growth with CCRF-CEM leukemia is 5.13% (active); in the experiment with MOLT-4 leukemia, 0.409% (active).

Consider `O=C(Nc1cccc(NC(=O)Nc2cc(C(F)(F)F)ccc2Cl)c1)Nc1cc(C(F)(F)F)ccc1Cl`, for which the growth in the experiment on SN12C renal is 22% (inactive); with UO-31 renal it was 0.156% (active); with TK-10 renal, -13.8% (active); in the experiment with ACHN renal, 9.11% (active); with CAKI-1 renal, -2.82% (active); in the experiment on A498 renal, -3.96% (active). Also, the growth is 5.91% (active) in the experiment on CCRF-CEM leukemia and 2.16% (active) with MOLT-4 leukemia.

Turning to `COC(=O)Nc1cccc(Cl)c1OC`, the growth was 112% (inactive) in the experiment on SN12C renal; 95.6% (inactive) in the experiment on UO-31 renal; 120% (inactive) with TK-10 renal; 99.8% (inactive) in the experiment with ACHN renal; 94.5% (inactive) with CAKI-1 renal; 61.9% (inactive) in the experiment with A498 renal. Further, the growth in the experiment on MOLT-4 leukemia is 103% (inactive).

For `O=C(NCCNC(=O)c1ccc(Cl)cc1Cl)c1ccc(Cl)cc1Cl`, the growth in the experiment on SN12C renal was 87.1% (inactive); with UO-31 renal, 90.9% (inactive); in the experiment with TK-10 renal it was 120% (inactive); with ACHN renal it was 110% (inactive); with CAKI-1 renal, 84.4% (inactive); in the experiment with A498 renal it was 104% (inactive). Also, the growth in the experiment with MOLT-4 leukemia is 96.6% (inactive).

As for `CN(C)c1ccc2nc3ccc(=N)cc-3sc2c1`, the growth in the experiment on SN12C renal is 57.3% (inactive); in the experiment with UO-31 renal, 57.3% (inactive); with TK-10 renal, 105% (inactive); in the experiment on ACHN renal, 53% (inactive); in the experiment with CAKI-1 renal it was 68.3% (inactive); in the experiment on A498 renal it was 55.8% (inactive).
